Consider 111 molecules from PubChem BioAssay AID488969 (Vanderbilt High Throughput Screening Facility, 2010).

In all, about 110,000 compounds were measured (“z-score”: median about -0.1, highest 2% from about 2 on). The sample holds the highest values, similar compounds and a random draw of the others, so the mix is not that of the screen. Activity calls are given as the source filed them.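 How the source made its calls: active means z-score in the third read window above 3 or below -3; inactive means the rest.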

Sequence of Metabotropic glutamate receptor 8 (Rattus norvegicus) (P70579 whole entry, looked up): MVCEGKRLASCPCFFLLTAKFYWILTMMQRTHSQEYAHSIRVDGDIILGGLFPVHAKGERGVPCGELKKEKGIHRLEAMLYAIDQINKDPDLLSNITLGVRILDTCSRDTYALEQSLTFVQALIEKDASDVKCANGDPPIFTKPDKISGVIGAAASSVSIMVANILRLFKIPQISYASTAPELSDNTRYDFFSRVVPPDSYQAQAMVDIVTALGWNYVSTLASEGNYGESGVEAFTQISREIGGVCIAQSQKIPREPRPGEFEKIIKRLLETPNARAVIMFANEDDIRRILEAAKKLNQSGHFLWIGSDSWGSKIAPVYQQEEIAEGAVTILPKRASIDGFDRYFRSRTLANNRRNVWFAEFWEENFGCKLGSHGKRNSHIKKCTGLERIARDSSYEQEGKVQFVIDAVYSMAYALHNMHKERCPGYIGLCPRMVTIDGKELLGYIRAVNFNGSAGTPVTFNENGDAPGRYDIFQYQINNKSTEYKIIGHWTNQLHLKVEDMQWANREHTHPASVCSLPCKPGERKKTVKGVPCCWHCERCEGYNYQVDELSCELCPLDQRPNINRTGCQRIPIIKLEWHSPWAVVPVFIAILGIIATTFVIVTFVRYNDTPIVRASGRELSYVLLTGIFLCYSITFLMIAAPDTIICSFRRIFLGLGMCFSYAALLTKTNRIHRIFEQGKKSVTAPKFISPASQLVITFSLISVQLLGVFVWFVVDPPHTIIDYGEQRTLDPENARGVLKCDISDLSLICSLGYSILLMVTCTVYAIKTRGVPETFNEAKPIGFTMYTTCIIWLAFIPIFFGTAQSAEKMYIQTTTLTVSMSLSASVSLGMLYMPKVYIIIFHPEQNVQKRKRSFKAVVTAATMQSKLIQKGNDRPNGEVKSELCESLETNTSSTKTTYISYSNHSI

This assay concerns the target Metabotropic glutamate receptor 8 (Rattus norvegicus) (UniProt P70579). The experiment in a line: mGluR8 Gi/Go-coupled signaling modulation – cell-based, rat, thallium flux, HTS, primary screen (AID 488969). The following applies: HEK293 rat mGluR8, GIRK (G protein-gated inwardly rectifying potassium channel) thallium flux, FluoZin2; at 10 µM; stronger effect = higher value; submaximal glutamate (EC20) added with thallium.
`O=C(c1cccc(-n2cnnn2)c1)N1CCOCC1` showed a z-score of -0.145. Under `COc1ccc(CNC(=O)c2c(C)nc3ccccn23)cc1` stands -0.0334; under `CC1CC1C(=O)OCC(=O)Nc1ccc(N=Nc2ccccc2)cc1` (stereo unspecified), 0.616; under `Cc1ccc(C)n1NC(=O)c1ccc(Cl)cc1Cl`, 0.557.

As to `CCCn1nnnc1NC(=O)c1ccc2ccccc2c1`, the z-score was 8.08 (active). Under `O=C(Nc1ccccc1Br)C(=O)N1CCCC1` stands -0.0281; under `CC(C)C(=O)Nc1nnn(C)n1`, 9.51 (active). Regarding `Cc1ccc(C)c(NS(=O)(=O)c2cc(C(=O)NCc3ccco3)ccc2C)c1`, the z-score was -0.408. Under `CCCc1cc(=O)n2[nH]c(-c3ccccc3)cc2n1` stands 0.844; under `COc1ccc(C(=O)Nc2ccc3c(c2)OCCO3)cc1`, -0.168; under `COc1ccc(NC(=O)c2cc3ccccn3n2)cc1`, -0.0979. Next, `O=C(CCCn1c(=S)[nH]c2cc3c(cc2c1=O)OCO3)N1CCN(c2ccc(F)cc2)CC1`: -0.237; `Cc1ccc(NC2=C(Cl)C(=O)OC2NC(=O)c2ccccc2)cc1` (stereo unspecified): -0.201.

Take `O=C(COc1ccccc1)Nc1nnc(-c2ccc3c(c2)CCCC3)o1`: the z-score is 1.27. Regarding `CCOc1ccccc1C(=O)N(Cc1ccccc1)Cc1cc2cc3c(cc2[nH]c1=O)OCCO3`, the z-score is 0.283.

In turn, `CC(C)(C)c1nnc(N/N=C/c2ccccc2)n(N)c1=O` registered a z-score of 2.74. For the molecule `CCCCCc1ccc(S(=O)(=O)NCCc2ccncc2)cc1`, the z-score was 0.483. Under `COc1ccc(-c2nc(N)n[nH]2)cc1` stands -0.101; under `O=C(NC(=S)Nc1nc2ccccc2s1)c1ccco1`, 8.72 (active). Under `CN1CCN(S(=O)(=O)c2cccc(S(=O)(=O)c3ccc(Cl)c(Cl)c3)c2)CC1` stands 1.26; under `C=CCn1c(N)c(C(=O)Nc2ccccc2OC)sc1=S`, 0.333.

As to `CC1=C(C(=O)N2CCCCC2)C(c2cccs2)C2=C(CCCC2=O)N1` (stereo unspecified), the z-score turned out to be 0.187. For `CCN(C(=O)CN1CCN(c2ccccc2OC)CC1)c1c(N)n(Cc2ccccc2)c(=O)[nH]c1=O`, the z-score is 0.391. Under `C=CCN(CC=C)C(=S)NC(=O)c1ccc(C)c(Br)c1` stands 15.3 (active); under `Cc1ccc(NC(=S)Nc2ccc(Cl)c(Cl)c2)c(OC(F)F)c1`, 5.16 (active). Under `Cc1ccc(-c2nn(CCC#N)cc2C=C(C#N)C#N)cc1` stands 0.287. Next, `CCOC(=O)/C(=C\Nc1ccc(OC(F)(F)F)cc1)Sc1ncc(C(F)(F)F)cc1Cl`: -0.436.

In the case of `COc1ccc(CNC(=O)C/C(C)=N/NC(=O)Cc2ccc(OC)c(OC)c2)cc1`, the z-score was 0.123. For the molecule `CN1CCN(C(=S)Nc2cccc(C(F)(F)F)c2)CC1`, the z-score is -0.213. Next, `S=C(N/N=C/c1ccccc1Cl)Nc1ccccc1`: 6.51 (active). Under `COC(=O)c1cn(-c2ccccc2)c(C)c1C(=O)OC` stands -0.11. Under `O=C(Oc1cccc2c(OC(=O)N3CCCC3)cccc12)N1CCCC1` stands -0.117. In the case of `Clc1ccccc1CN(Cc1ccccc1)C(c1cccs1)c1nnnn1C1CCCC1` (stereo unspecified), the z-score is -0.135.

Take `CC1CCN(c2ccc(/C=N/n3nnnc3N)cc2[N+](=O)[O-])CC1`: the z-score is 3.58 (active). Under `CC(=O)Nc1ccc(Oc2cnccn2)cc1` stands -0.0949. Next, `CC(=O)O/N=C(/c1nonc1N)N1CCN(c2ccc([N+](=O)[O-])cc2Cl)CC1`: -0.222; `CCc1cc(C(=O)NNC(=S)Nc2cccc(C)c2)cs1`: 7.17 (active); `CCOC(=O)c1c(C)n(C)c2ccc(O)c(CN3CCCCC3)c12`: 0.782. With `Fc1ccc(/C=C2\CCCC3=C2NC(=S)NC3c2ccc(F)cc2)cc1` (stereo unspecified), the z-score was -0.0195.

On to `CCOC(=O)c1c(NC(=O)CSc2nnc(CNc3ccc(Cl)cc3)o2)sc(C)c1C`, for which the z-score was -0.783. Under `CC(/C=N\NC(=O)c1cccnc1)c1ccccc1` (stereo unspecified) stands -0.201; under `Cc1ccc(C)c(NC(=O)CSc2nnc(CCNC(=O)OC(C)(C)C)o2)c1`, 0.761. Next, `CCN(C(=O)COC(=O)c1cc(NS(=O)(=O)c2ccc(Cl)c([N+](=O)[O-])c2)ccc1O)C1CCCCC1`: 2; `COc1cc(OC)c(OC)cc1NC(=O)CC1COc2ccccc2O1` (stereo unspecified): -0.0814. Under `Cc1cccc(-n2c(-c3ccco3)nc3nc4ccccc4nc32)c1` stands -0.0341; under `CCCNC(=O)Cc1c(OC)ccc2cc(Br)ccc12`, 0.421. For `Cc1ccc(C(=O)NCCSc2ccc(Cl)cc2)cc1S(=O)(=O)Nc1ccccc1`, the z-score worked out at -0.43. Under `Cc1ccc2nc3ccc(N4CCCCCCC4)nn3c(=O)c2c1` stands -0.682; under `O=C(COc1cccnc1[N+](=O)[O-])Nc1cccc(S(=O)(=O)N2CCCCC2)c1`, -0.289.

For `CCCOc1ccc(CSc2nc3ccccc3[nH]2)cc1`, the z-score came out at 1.22. Next, `CC(NC(=O)COc1ccccc1-c1ccccc1)c1ccccc1` (stereo unspecified): -0.192; `O=C(CSc1nc(CCC2CCCC2)nc2ccccc12)NCc1ccc2c(c1)OCO2`: 8.15 (active); `CCOC(=O)Nc1cccc(NC(=O)c2cc(OC)cc(OC)c2)c1`: -0.454. Under `O=C(NC1CCCCC1)c1ccccc1-c1ccccc1` stands -0.176; under `COc1ccc(NC(=O)CSc2nc3ncccc3[nH]2)cc1OC`, -0.426. With `CCOC(=O)c1sc(C)c2c(=O)n(CC)nnc12`, the z-score is 0.154. Take `COc1ccc(/C=C2\CCCc3c2nc2ccccc2c3C(=O)OCC(=O)c2c(N)n(C)c(=O)n(C)c2=O)cc1`: the z-score came to -0.224. Under `NNc1nnc(-c2ccccc2)c(-c2ccccc2)n1` stands -0.209; under `COc1ccccc1NC(=O)c1cc(C(=O)Nc2ccccc2OC)cc(N2C(=O)CCC2=O)c1`, 4.66 (active).

As to `CCC(C)n1c(=S)[nH]c2c(sc3ccc([N+](=O)[O-])cc32)c1=O` (stereo unspecified), the z-score is 9.11 (active). Next, `CC1(C)NC(=O)N(CC(O)CNC23CC4CC(CC(C4)C2)C3)C1=O` (stereo unspecified): 0.426; `CCOC(=O)N1CCN(C(=O)CSCC(=O)Nc2nc(-c3ccc4c(c3)OCO4)cs2)CC1`: -0.296.

`CC(C)NC(=O)Cn1c(=O)cnc2ccccc21`: the z-score was 0.171. Turning to `COc1ccc(NC(=O)Nc2nnc(-c3ccccc3SCc3ccccc3)s2)cc1`, the z-score was -0.158.

`CC1(C)CC(=O)c2cnc(NC(=O)CCc3ccccc3)nc2C1`: the z-score is -0.267. Next, `CCOC(=O)c1c(C)[nH]c(C(=O)COC(=O)CNC(=O)c2ccc(Cl)cc2Cl)c1C`: -0.202; `COc1cc2c(cc1OC)C(C1C(=O)CCCC1=O)N(C(=O)CCl)CC2` (stereo unspecified): -0.173. `Cc1cccc(NS(=O)(=O)c2cc(C(=O)N3CCc4ccccc4C3)ccc2Cl)c1C` registered a z-score of -0.467. Under `Cc1cccc(C(C)(C)C)c1OCCOCCN1CCCC1` stands 0.391. `CNC(=S)N(Cc1ccc(OC)cc1)C1CC(=O)N(c2ccc(C(=O)OC)cc2)C1=O` (stereo unspecified): the z-score is -0.228.

In turn, `O=C(NC(=S)Nc1cccc(Cl)c1N1CCCCC1)c1cccs1` yielded a z-score of 2.55.

`CN(C)S(=O)(=O)c1cccc(NC(=O)COC(=O)CCC(=O)c2ccc(F)cc2)c1`: the z-score amounted to -0.326. Next, `CCOC(=O)C1=C(C)Nc2nc(SCc3cccnc3)nn2C1c1ccc(OC)cc1` (stereo unspecified): 0.463; `Cc1ccc2c(c1)c(N=NC(N)=S)c(O)n2Cc1ccccc1`: 2.88. Under `CCCCn1c(O)c(N=NC(=O)Cn2c(C(F)(F)F)nc3ccccc32)c2ccccc21` stands 0.194; under `CC1=NN(C(N)=S)C(=O)C1N=Nc1ccc(C)cc1C` (stereo unspecified), 13.2 (active). Next, `COc1cc(NC(=O)CS(=O)(=O)c2ccc(C)cc2)cc(OC)c1OC`: 3.72 (active); `CC1(C)CC(=O)c2cnc(N3CCc4ccccc4C3)nc2C1`: 0.63. As to `Cc1c(/C=N/NC(N)=O)c2ccccn2c1C(=O)c1ccc(F)cc1`, the z-score is -0.327. Regarding `COc1ccccc1-c1nc2cc3ccccc3cc2nc1-c1ccccc1OC`, the z-score was -0.377. Next, `c1ccc(-c2nc(CSc3n[nH]c(-c4cccs4)n3)cs2)cc1`: 0.259; `CCc1cc2c(SCC(=O)c3ccccc3)ncnc2s1`: 0.275; `O=C(Nc1cnc2ccccn2c1=O)c1ccc(Cl)cc1`: -0.161.

With `CCC(=O)Nc1cccc(NC(=S)NC(=O)c2ccc(Cl)cc2Cl)c1`, the z-score is 0.0528. Next, `CC(C)C(=O)Nc1ccc(-c2csc(-c3ccccc3)n2)cc1`: -0.165; `O=C(NC(=S)Nc1ccccc1)c1ccc(-c2ccccc2)cc1`: 0.0142; `Cc1ccsc1C1Nc2ccccc2C(=O)N1O` (stereo unspecified): -0.218. For the molecule `Cc1ccc(NC(=O)CSCC#N)cc1Cl`, the z-score was -0.0832. Under `Cc1ccccc1/C=c1\s/c(=C\C(=O)C(C)(C)C)[nH]c1=O` stands 5.84 (active); under `O=C(/C(=C/c1ccc(Cl)cc1)c1nc2ccccc2[nH]1)c1ccccc1`, -0.287; under `Cc1c(C(=O)Nc2ccccc2[N+](=O)[O-])csc1-c1ccccc1`, -0.152. Next, `CCOc1ccc(S(=O)(=O)N(CC(=O)Nc2cc(C)on2)Cc2ccccc2Cl)cc1`: -1.72; `COc1ccc(CC(=O)OCCN(C)C)cc1`: 0.0321. Next, `CC(C)(C)NC(=O)c1nc2ccccc2s1`: 0.283; `C/C(=N\NC(=S)Nc1cccc(C)c1)c1cccc(N)c1`: 3.42 (active); `Cc1ccc2cccc(NC(=S)NC(=O)c3c(Br)cnn3C)c2n1`: 0.727. For `CCCCn1c(SCC(=O)NC(C)CC)nc2ccc(N3CCOCC3)cc2c1=O` (stereo unspecified), the z-score is 0.126. Under `CCCN1CCN(C(=O)c2cn(CC(C)C)c(=O)c3cc(OC)c(OC)cc23)CC1` stands -0.37; under `CN(C)c1ccc(C2C3C(=O)NC(=O)C3ON2c2ccc(Cl)cc2)cc1` (stereo unspecified), 2.58.

Regarding `COc1ccc(NC(=O)CSc2nnc(Cc3cccn3C)n2-c2ccc(C)cc2)cc1OC`, the z-score is 2.03. Next, `CC(C)C(=O)Nc1cccc(NC(=S)NC(=O)c2ccc([N+](=O)[O-])cc2)c1`: -0.0455; `Cc1ccccc1Nc1nnc(C)c(=O)n1N`: 0.0745; `O=C1CSC(=S)N1CC1CCCO1` (stereo unspecified): -0.08. Next, `CCCn1c(=S)[nH]c2cc(C(=O)N3CCc4ccccc43)ccc2c1=O`: 1.07; `CCOC(=O)CSc1ncc(-c2ccccc2)cn1`: -0.0802.

Take `COc1ccccc1-n1cnnc1SCC(=O)N1CC(=O)Nc2ccccc21`: the z-score is -0.0356. Under `CCC(c1nnnn1CCOC)N(Cc1cc2c(C)cc(C)cc2[nH]c1=O)CC1CCCO1` (stereo unspecified) stands -0.203. Next, `CN(CCOC(=O)C1c2ccccc2Oc2ccccc21)C(C)(C)C`: 0.442; `c1cncc(-c2nnc(-c3ccco3)o2)c1`: -0.101.

For the molecule `O=C(N/N=C/c1ccc([N+](=O)[O-])s1)c1cccc(Br)c1`, the z-score was 6.96 (active). `COc1ccc(CCNC(=O)COC(=O)c2ccc(Br)o2)cc1OC`: the z-score was 0.125.
